Experimental data from PubChem BioAssay.
Records with an inconclusive call do not appear. Calls of active or inactive are those of the source. Cut-off read from the data, not from the text of the source, unless noted: active = inhibition above about 30%; inactive = the rest.

Key:
[1] = Her2 expression decrease, cell viability multiplex – SKBR3 breast tumor cells, AlphaScreen, ATP viability, primary screen (AID 461;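 active = Her2 level under about 52% in both replicate screens, with viability over 70% of control, limit read from the data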;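 for Her2 level: lower value means less Her2 protein in the cells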;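 for viability: percent of carrier control wells set as 100% viability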); details: SKBR3 Her2 protein level, 18-24 h, measured here: SKBR3 viability, ATP luminescence, at 10 µM
[2] = biological target: Receptor tyrosine-protein kinase erbB-2 (Homo sapiens) (UniProt P04626); test: as above; details: 18-24 h, at 10 µM, stronger effect = lower value
Receptor tyrosine-protein kinase erbB-2 (Homo sapiens), sequence (P04626 whole entry, looked up): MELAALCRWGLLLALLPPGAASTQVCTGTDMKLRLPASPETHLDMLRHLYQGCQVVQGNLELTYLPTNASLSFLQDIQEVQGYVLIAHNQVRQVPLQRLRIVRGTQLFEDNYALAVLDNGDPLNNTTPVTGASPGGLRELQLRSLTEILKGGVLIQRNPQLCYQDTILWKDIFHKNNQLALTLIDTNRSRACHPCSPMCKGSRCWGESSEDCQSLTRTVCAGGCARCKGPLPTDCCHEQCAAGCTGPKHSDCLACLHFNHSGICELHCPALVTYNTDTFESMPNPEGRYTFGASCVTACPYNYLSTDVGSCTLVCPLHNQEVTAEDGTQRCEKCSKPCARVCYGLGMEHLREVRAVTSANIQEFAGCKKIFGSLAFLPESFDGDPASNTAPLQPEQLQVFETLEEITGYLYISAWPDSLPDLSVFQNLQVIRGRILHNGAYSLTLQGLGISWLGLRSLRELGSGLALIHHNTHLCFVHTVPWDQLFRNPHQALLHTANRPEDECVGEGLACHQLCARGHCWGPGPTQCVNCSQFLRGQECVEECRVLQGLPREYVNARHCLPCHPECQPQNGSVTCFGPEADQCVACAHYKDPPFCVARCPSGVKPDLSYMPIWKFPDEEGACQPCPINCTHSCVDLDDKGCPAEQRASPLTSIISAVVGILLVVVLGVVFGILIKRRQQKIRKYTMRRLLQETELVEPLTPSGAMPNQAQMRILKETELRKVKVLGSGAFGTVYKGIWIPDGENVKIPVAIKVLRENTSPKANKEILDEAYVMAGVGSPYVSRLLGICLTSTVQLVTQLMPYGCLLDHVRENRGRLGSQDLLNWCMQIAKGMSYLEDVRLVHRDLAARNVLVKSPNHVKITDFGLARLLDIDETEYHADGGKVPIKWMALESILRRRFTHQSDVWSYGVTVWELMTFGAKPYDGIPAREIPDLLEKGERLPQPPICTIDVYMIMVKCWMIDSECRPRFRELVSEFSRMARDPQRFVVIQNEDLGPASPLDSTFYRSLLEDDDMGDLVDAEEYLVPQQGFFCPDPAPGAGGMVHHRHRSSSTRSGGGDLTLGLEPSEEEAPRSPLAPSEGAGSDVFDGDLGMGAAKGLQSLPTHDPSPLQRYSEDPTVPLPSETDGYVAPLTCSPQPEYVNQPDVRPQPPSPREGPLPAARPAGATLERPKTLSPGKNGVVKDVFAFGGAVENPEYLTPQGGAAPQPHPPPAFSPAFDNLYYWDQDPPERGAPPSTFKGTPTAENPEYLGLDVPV

[3] = reduced viability of SK-BR-3 breast cancer cells – cell-based, 24 h, human, pilot screen (AID 572;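 active = viability at or below 10% of carrier control in both of two separate runs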;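 note: compound exposure lasted between 18 and 24 h rather than exactly 24 h; 100% = carrier-treated control wells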); details: SK-BR-3 viability, CellTiter-Glo luminescence, at 10 µM, stronger effect = lower value
[4] = HUVEC growth inhibition – cell-based, human, primary screen (AID 575;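 active = viability at or below 30% in both replicate assays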;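 note: 100% = median of untreated cell wells with 0.1% DMSO on each plate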); details: HUVEC proliferation, CellTiter-Glo luminescence, 72 h; at 10 µM; stronger effect = lower value
[5] = H69AR cell proliferation blockers – human, duplicate replicates, primary screen (AID 580;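 active = viability at or under a set limit in both replicates, limit being median viability minus 3 SD, cut at about 48% in these data, passing the limit was not always enough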;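 note: 100% = mean luminescence of untreated wells and 0% = no signal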); details: H69AR lung tumor cells viability, ATP luminescence, 72 h; at 10 µM; stronger effect = lower value
[6] = MRP1 drug-resistance reversers in H69AR cells – cell-based, doxorubicin co-treatment, pilot screen (AID 601;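 active = viability loss from added drug above about 55%, and viability with drug at most 40%, in both replicates, limit read from the data, passing the limit was not always enough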); details: CellTiter-Glo, 72 h, at 10 µM; for differential viability (reversal): stronger effect = higher value
[7] = yeast transport mutant growth inhibition pilot in 384-well plates, post-Golgi transport modulator project (AID 636; in the data active = inhibition above about 31%); details: absorbance 615 nm, about 18 h, stronger effect = higher value
[8] = growth suppression of yeast trafficking mutant, preliminary HTS, modulators of trafficking downstream of Golgi apparatus project, 1536-format plate, OD 615 nm (AID 637); details: yeast transport mutant growth, absorbance 615 nm, 18 h; stronger effect = higher value
[9] = S. cerevisiae growth inhibition in permissive medium (OD615), pilot counter-assay for S. cerevisiae lifespan shortening project, permissive growth control (AID 705;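 active = growth inhibition above 25% in both replicates, a cutoff set 3 SD above the mean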); details: OD615, 24 h, at 10 µM, stronger effect = higher value
[10] = S. cerevisiae growth inhibition in restrictive medium, OD615, pilot screen, restrictive growth control, yeast lifespan reduction project (AID 706;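 active = growth inhibition above a set limit, 3 SD over mean compound inhibition, in both replicates, cut at about 43% in these data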;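 note: modified DeaD lifespan yeast strain shifted to restrictive glucose medium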); details: OD615, 48 h, at 10 µM, stronger effect = higher value
[11] = doxorubicin toxicity protection in MRP-1 cells – H69AR cells, CellTiter-Glo, duplicate, MRP-1 activator project, pilot screen (AID 807;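 active = viability increase at or above a cutoff of the median across tested compounds plus 3 SD, cut at about 8.5% in these data, passing the limit was not always enough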;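 note: compound pretreatment 18-22 h then 72 h combined with doxorubicin; 0% = doxorubicin alone and 100% = vehicle without doxorubicin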); details: H69AR viability with doxorubicin, CellTiter-Glo luminescence; at 10 µM; stronger effect = higher value
[12] = viability of HCT116 without oncogenic beta-catenin – human colon tumor cells, pilot screen (AID 823;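 active = cell viability at or below a set limit in both duplicate runs, the limit being the all-compound median minus 4 SD, cut at about 23% in these data, passing the limit was not always enough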;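 note: 0% = wells killed by 20 µM Hyamine and 100% = untreated DMSO cell wells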); details: HCT116 beta-catenin knockout viability, CellTiter-Glo, 60 h; at 10 µM; stronger effect = lower value
[13] = viability of PTEN-null HCT116 cells – cell-based, HCT116 clonal line, CellTiter-Glo, pilot screen (AID 824;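 active = viability at or below 27.92% in each of two runs, the all-compound median minus 4 SD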;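 note: 0% = 20 µM Hyamine control and 100% = vehicle cell control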); details: HCT116 PTEN-deleted viability, 60 h, at 10 µM, stronger effect = lower value
[14] = RAM pathway blockade in budding yeast – dse1pr::URA3 reporter, 5-FOA selection, pilot screen (AID 869;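 active = inhibition over a set limit, the all-compound mean plus 3 SD, in both replicate runs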;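 note: 0% = DMSO wells with no growth and 100% = 10 µM 1-NA-PP1 with full growth; RAM network block rescues cells from 5-FOA so hits raise OD615 growth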); details: S. cerevisiae dse1pr::URA3 5-FOA growth, OD615, 2 d; at 10 µM; stronger effect = higher value; strain carries analog-sensitive mutant Cbk1 kinase
[15] = H69AR cells + 2 uM doxorubicin, measured here: viability with 2 uM doxorubicin, stronger effect = lower value
[16] = H69AR cells, compound alone cytotoxicity

| Compound | viability [1] [%] | Her2 level [2] | viability [3] | viability [4] | viability [5] | differential viability (reversal) ([6]; H69AR cells + 2 uM doxorubicin) | viability [6, 15] [%] | viability [6, 16] [%] | inhibition [7] | inhibition [8] | growth inhibition [9] | growth inhibition [10] | viability increase [11] | viability [12] | viability [13] | inhibition [14] |
| --- | --- | --- | --- | --- | --- | --- | --- | --- | --- | --- | --- | --- | --- | --- | --- | --- |
| CC(C)n1c(=NC(=O)c2ccco2)c(C#N)cc2c(=O)n3ccccc3cc21 | 100 | 106% (inactive) | 100% (inactive) | 84.1% (inactive) | 6.44% (active) | 4.01% (inactive) | 2.43 | 6.44 | 3.16% (inactive) | -6.61% (inactive) |  |  |  |  |  |  |
| CCNCc1cc2cc(C)ccc2[nH]c1=O | 106 | 99% (inactive) | 106% (inactive) | 80.6% (inactive) | 82.7% (inactive) | -7.93% (inactive) | 90.6 | 82.7 | -8.78% (inactive) | -7% (inactive) |  |  |  |  |  |  |
| CCCn1c(SCC(=O)Nc2cc(C)on2)nc2c1c(=O)n(C)c(=O)n2C | 100 | 118% (inactive) | 100% (inactive) | 87% (inactive) | 100% (inactive) | 15.7% (inactive) | 84.6 | 100 | 0% (inactive) | -4.19% (inactive) |  |  |  |  |  |  |
| CCOC(=O)c1ccc(NS(=O)C23CC4CC(CC(C4)C2)C3)cc1 (stereo unspecified) | 95.5 | 82% (inactive) | 95.5% (inactive) | 74% (inactive) | 87.6% (inactive) | -4.57% (inactive) | 92.2 | 87.6 | -7.57% (inactive) | 3.28% (inactive) |  |  |  |  |  |  |
| COC(=O)CSc1nc2sc3c(c2c(=O)n1C1CCCCC1)CCN(C)C3 | 102 | 75.5% (inactive) | 102% (inactive) | 84.7% (inactive) | 95% (inactive) | 2.91% (inactive) | 92.1 | 95 | -5.66% (inactive) | 1.83% (inactive) |  |  |  |  |  |  |
| CC(=O)NCc1cccc(CNC(C)=O)n1 | 84.5 | 82.5% (inactive) | 84.5% (inactive) | 88.4% (inactive) | 98% (inactive) | 7.96% (inactive) | 90.1 | 98 | -6.8% (inactive) | -6.67% (inactive) |  |  |  |  |  |  |
| CN(C)c1ccc(C=Nc2ccc(N(C)C)cc2)cc1 | 104 | 94% (inactive) | 104% (inactive) | 74.2% (inactive) | 70.4% (inactive) | -7.71% (inactive) | 78.1 | 70.4 | -6.22% (inactive) | -6.23% (inactive) |  |  |  |  |  |  |
| Cn1c(CN2CCOCC2)nnc1SCC(=O)NCCc1ccccc1 | 104 | 83% (inactive) | 104% (inactive) | 73.6% (inactive) | 91.8% (inactive) | 11.4% (inactive) | 80.4 | 91.8 | -2.08% (inactive) | -2.86% (inactive) |  |  |  |  |  |  |
| CCOC(=O)CSc1nnc(CNC(=O)c2cccs2)n1-c1cc(OC)ccc1OC | 96.5 | 94% (inactive) | 96.5% (inactive) | 113% (inactive) | 99.3% (inactive) | 11.1% (inactive) | 88.3 | 99.3 | -6.32% (inactive) | -0.55% (inactive) |  |  |  |  |  |  |
| CCOc1cc(C2NC(=O)N(C)C(C)=C2C(=O)OC)cc(Br)c1O (stereo unspecified) | 112 | 79.5% (inactive) | 112% (inactive) | 69.9% (inactive) | 93.8% (inactive) | 21.3% (inactive) | 72.6 | 93.8 | -4.73% (inactive) | 4.44% (inactive) |  |  |  |  |  |  |
| O=C(COc1ccccc1Cl)OCC(=O)N1CCN(S(=O)(=O)c2ccccc2)CC1 | 101 | 85% (inactive) | 101% (inactive) | 89.4% (inactive) | 87.4% (inactive) | -1.84% (inactive) | 89.2 | 87.4 | -6.13% (inactive) | -2.79% (inactive) |  |  |  |  |  |  |
| COc1ccccc1-c1cc(C(=O)Nc2cc(C)nn2-c2ccccc2)no1 | 89 | 81.5% (inactive) | 89% (inactive) | 61% (inactive) | 15.5% (active) | -33.6% (inactive) | 49.1 | 15.5 | 7.84% (inactive) | -3.11% (inactive) |  |  |  |  |  |  |
| CCn1c(SCC(=O)Nc2ccccc2F)nc2c(c1=O)SC(C)C2 (stereo unspecified) | 116 | 86.5% (inactive) | 116% (inactive) | 96.4% (inactive) | 95.3% (inactive) | 11.5% (inactive) | 83.8 | 95.3 | -6.03% (inactive) | 2.54% (inactive) |  |  |  |  |  |  |
| O=c1c(-c2ccc(F)cc2)coc2c3c(ccc12)OCCO3 | 100 | 78.5% (inactive) | 100% (inactive) | 120% (inactive) | 107% (inactive) | 20% (inactive) | 86.7 | 107 | 0.13% (inactive) | -6.73% (inactive) |  |  |  |  |  |  |
| CCOc1ccc(-c2nc(S(=O)(=O)c3ccccc3)c(NCc3cccnc3)o2)cc1 | 97 | 94% (inactive) | 97% (inactive) | 94.2% (inactive) | 97.6% (inactive) | 6.18% (inactive) | 91.4 | 97.6 | 1.33% (inactive) | -1.13% (inactive) |  |  |  |  |  |  |
| CC(C)(C)c1nc(CN2CCOCC2)ccc1O | 109 | 96.5% (inactive) | 109% (inactive) | 106% (inactive) | 101% (inactive) | 4.21% (inactive) | 96.6 | 101 | -7.03% (inactive) | -0.82% (inactive) |  |  |  |  |  |  |
| COc1ccc(N(CC(=O)N2CCCCC2)S(=O)(=O)c2ccccc2)c(OC)c1 | 91 | 94.5% (inactive) | 91% (inactive) | 91.9% (inactive) | 86.5% (inactive) | -2.6% (inactive) | 89.1 | 86.5 | -1.03% (inactive) | -3.83% (inactive) |  |  |  |  |  |  |
| Cc1oc(-c2ccccc2F)nc1CS(=O)(=O)CC(=O)N1CCCCCC1 | 99 | 108% (inactive) | 99% (inactive) | 101% (inactive) | 100% (inactive) | 13.4% (inactive) | 87.1 | 100 | 1.07% (inactive) | -3.28% (inactive) |  |  |  |  |  |  |
| CCn1ncc(C2=NOC(C(=O)Nc3ccc4c(c3)OCO4)C2)c1C (stereo unspecified) | 95.5 | 139% (inactive) | 95.5% (inactive) | 108% (inactive) | 94.8% (inactive) | 0.945% (inactive) | 93.9 | 94.8 | -3.97% (inactive) | -4.92% (inactive) |  |  |  |  |  |  |
| CC(C)C(C(=O)Nc1ccc2c(c1)OCO2)N1C(=O)c2ccccc2C1=O (stereo unspecified) | 122 | 92% (inactive) | 122% (inactive) | 94.3% (inactive) | 96.1% (inactive) | 2.06% (inactive) | 94.1 | 96.1 | -4.03% (inactive) | 1.15% (inactive) |  |  |  |  |  |  |
| Cc1cc(C)cc(NC(=O)c2nnn(Cc3cc(C)ccc3C)c2N)c1 | 111 | 92% (inactive) | 111% (inactive) | 71.3% (inactive) | 88.1% (inactive) | -2.83% (inactive) | 90.9 | 88.1 | -0.8% (inactive) | -1.33% (inactive) |  |  |  |  |  |  |
| Cc1cc(=O)oc(C)c1C(=O)O | 102 | 118% (inactive) | 102% (inactive) | 97.1% (inactive) | 92% (inactive) | 7.3% (inactive) | 84.7 | 92 | -6.1% (inactive) | 9.34% (inactive) |  |  |  |  |  |  |
| CCOc1ccccc1N1C(=O)c2ccc(C(=O)Nc3cccnc3)cc2C1=O | 94.5 | 94% (inactive) | 94.5% (inactive) | 88.2% (inactive) | 102% (inactive) | 2.08% (inactive) | 100 | 102 | -1.6% (inactive) | -2.13% (inactive) | -15.8% (inactive) | -21.7% (inactive) | 0.54% (inactive) | 107% (inactive) | 98.7% (inactive) | 3.15% (inactive) |
| O=C(C1CCCO1)N1CCc2ccccc21 (stereo unspecified) | 85 | 92.5% (inactive) | 85% (inactive) | 94% (inactive) | 92.4% (inactive) | -5.42% (inactive) | 97.8 | 92.4 | -4.8% (inactive) | -0.32% (inactive) |  |  |  |  |  |  |
| CCOC(=O)c1sc2nc3c(cc2c1N)COC(C)(C)C3 | 97 | 92% (inactive) | 97% (inactive) | 111% (inactive) | 98.4% (inactive) | 3.91% (inactive) | 94.5 | 98.4 | -6.4% (inactive) | -3.23% (inactive) |  |  |  |  |  |  |
| COc1ccccc1-c1nnc(SCC(=O)N2CC(C)CC(C)C2)o1 (stereo unspecified) | 80.5 | 81.5% (inactive) | 80.5% (inactive) | 77.4% (inactive) | 78.1% (inactive) | -5.03% (inactive) | 83.2 | 78.1 | -5% (inactive) | -5% (inactive) |  |  |  |  |  |  |
| O=C(O)C1CCCN1c1ncnc2c1oc1ccccc12 (stereo unspecified) | 101 | 92% (inactive) | 101% (inactive) | 81% (inactive) | 92.3% (inactive) | -7.12% (inactive) | 99.4 | 92.3 | -0.4% (inactive) | -7.1% (inactive) |  |  |  |  |  |  |
| Nn1cc(-c2ccccc2)nc1SCC(=O)N1CCN(S(=O)(=O)c2ccccc2)CC1 | 77 | 96% (inactive) | 77% (inactive) | 90.5% (inactive) | 101% (inactive) | -0.4% (inactive) | 102 | 101 | 0.91% (inactive) | -6.56% (inactive) |  |  |  |  |  |  |
